Data taken from PubChem BioAssay (NCATS).
Records with an inconclusive call do not appear. Calls of active or inactive are those of the source. Unless noted, the call rests on the fitted dose curve; in most records, active means well fitted curve in the direction sought with a large enough effect; inconclusive means small, poorly fitted or top-dose-only effect, or another doubt; inactive means no such curve, though single readings can be large; an effect the other way counts as inactive or inconclusive. Square brackets hold non-standard residues; d marks the D form. Peptide text beside a SMILES is read from it. * marks the point of attachment. ξ: configuration not given here. Hexanoyl = CCCCCC(=O)*; ξL = CC(C)CC(N)C(=O)O

Columns and labels:
[1] = UWB1.289 Cancer Cell Toxicity qHTS against the NCATS CANVASS Library (AID 1347347); further: nearly all actives have a fitted effect of over 60% in size; further: potency means the concentration at half of the fitted maximal effect
Summary of the method: (§1)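 Viability read-out: CellTiter-Glo luminescence after 72 h compound exposure at 37 °C/5% CO2. Cells plated at 1000/well, 4 h pre-incubation; 11-point titration. Bortezomib served as control.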

[2] = U-118MG Cancer Cell Toxicity qHTS against the NCATS CANVASS Library (AID 1347351); further: on the % scale 0 is the no-effect control and ±100 the full control effect
Summary of the method: as §1

[3] = qHTS for ATAD5 Antagonist screened against the NCATS CANVASS Library (AID 1347370);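 further: HEK293T cells carrying an ATAD5 luciferase reporter co-treated with 10 µM 5-fluorouridine; on the % scale 0 is the no-effect control and ±100 the full control effect; nearly all actives have a fitted effect of over 65% in size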
Summary of the method: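 Compounds (11-point) co-dosed with 10 µM 5-FUrd for 16 h at 37 °C onto HEK293T-ATAD5 luciferase reporter cells. Viability measured by CellTiter-Fluor fluorescence, then ATAD5 reporter signal by luminescence.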

[4] = qHTS for Antimalaria activity screened against the NCATS CANVASS Library (AID 1347380); further: nearly all actives have a fitted effect of over 40% in size; further: potency means the concentration at half of the fitted maximal effect;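 on activity change, negative = inhibition: Plasmodium falciparum strain Dd2 asexual parasites grown in red blood cells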
Summary of the method: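 SYBR Green fluorescence at 485/535 nm was read 18 hr after lysis. This followed a 72 hr incubation at 37C in 5% O2, 5% CO2 of Dd2-infected erythrocytes (0.3% parasitemia, 2.5% final hematocrit) with compounds titrated over 11 concentrations.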

[5] = test system: NAD(P)H diaphorase (Clostridium kluyveri); assay: Diaphorse counterscreen qHTS: Assay Interference Panel against the NCATS CANVASS Library (AID 1347362); further: 0% is about no effect
Summary of the method: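 Clostridium kluyveri diaphorase in PBS + 0.01% Tween-20 preincubated 15 min with compounds. Resazurin and NADH then added for 5 min at room temperature in the dark; resorufin fluorescence read (ex 525, em 598).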

[6] = qHTS for Activators of p53 Stress Response Pathway screened against the NCATS CANVASS Library (AID 1347388); further: potency means the concentration at half of the fitted maximal effect
Summary of the method: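 p53RE-bla HCT-116 cells (4000/well) were pre-incubated for 5 h, then treated with compound (11 points) for 16 h at 37C. After 2 h with CCF4, the 460/530 nm ratio gave reporter activation; CellTiter-Glo measured viability.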

[7] = Secretion counterscreen for inhibitors of the SERCaMP assay screened against the NCATS CANVASS Library (AID 1347390);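 further: light from luciferase secreted into medium read as a measure of general secretion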; further: potency means the concentration at half of the fitted maximal effect; on activity change, negative = inhibition: on the % scale 0 is the no-effect control and ±100 the full control effect
Summary of the method: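 Luminescence from constitutively secreted GLuc in SH-SY5Y-GLuc STOP cells, read after coelenterazine addition, served as read-out. Compounds tested 0.001 - 77 uM for 20 h at 37C; Brefeldin A as positive control.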

[8] = OV-KATE Cancer Cell Toxicity qHTS against the NCATS CANVASS Library (AID 1347345); further: potency means the concentration at half of the fitted maximal effect
Summary of the method: as §1

[9] = qHTS Assay for Lipid Storage Modulators (AID 1519; calls by dose curve; on activity change, negative = inhibition: on the % scale 0 is the no-effect control and ±100 the full control effect); conditions: Drosophila S3 cells, BODIPY lipid droplet/cell ratio, laser cytometry, cells loaded with oleic acid
Summary of the method: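 Cells seeded at 5,000 per well were treated with compounds over a concentration series and loaded with oleic acid (400 uM, as added). Lipid droplet fluorescence (488 nm excitation, 500-530 nm channel) was read by laser-scanning cytometry and normalized to 20 uM Triacsin C.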

[10] = biological target: Glutathione peroxidase 1 (Homo sapiens) (UniProt P07203); assay: Primary qHTS Assay for Inhibitors of Recombinant Selenoprotein Glutathione Peroxidase 1 (GPX1) (AID 1845191); further: nearly all actives have a fitted effect of over 65% in size
Summary of the method: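 GR-coupled readout: NADPH consumption tracked by fluorescence, ex 340/em 450 nm, at t=0 and after 15 min at RT. Final mix 10 nM GPX1, 1 mM GSH, 0.5 mM CHP, 0.5 mM NADPH, 100 nM GR, 0.01% BSA, following 30 min enzyme–compound preincubation.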

Glutathione peroxidase 1 (Homo sapiens), sequence (P07203 whole entry, looked up): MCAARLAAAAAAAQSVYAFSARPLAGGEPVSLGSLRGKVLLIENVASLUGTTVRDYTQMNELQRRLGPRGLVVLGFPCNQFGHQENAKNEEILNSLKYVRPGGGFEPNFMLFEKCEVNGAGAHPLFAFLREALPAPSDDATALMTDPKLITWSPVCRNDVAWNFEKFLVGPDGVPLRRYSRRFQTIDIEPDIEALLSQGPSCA

COC1C(C)OC(OCC23C[C@@H]4[C@H](C)CC[C@H]4C4(C=O)CC2C=C(C(C)C)C34C(=O)O)[C@@H](O)[C@H]1O (some centres not stated)
inactive: Potency [1] | Potency [2] | Potency [3] | Potency [4]

C=C1C[C@]23C=CC(=O)[C@@](C)(CCCC(C)C(=O)N[C@@H](CO)C(=O)O)[C@@H]2C[C@@H]1CC3 (some centres not stated)
inactive: Potency [1] | Potency [5] | Potency [3] | Potency [4] | Potency [6] | Potency [7]

C[C@H](CCC(O)C(C)(O)CO)[C@@]1(O)CC[C@@]2(C)C3=C(CC[C@@]21C)[C@@]1(C)CCC(OC(=O)CCC(=O)O)C(C)(C)[C@@H]1CC3 (some centres not stated)
inactive: Potency [8] | Potency [2] | Potency [3] | Potency [6]

O=C1c2c(O)cc(O)cc2OC(c2ccc(O)cc2)C1O (configuration not stated)
active: Potency [4] 0.0053 µM
inactive: Potency [8] | Potency [1] | Potency [5] | Potency [3] | Potency [6]

CC(C)[C@@H]1CC(=O)c2coc3c2[C@H]1C[C@@H](C)C3=O
inactive: Potency [8] | Potency [5] | Potency [3] | Potency [6]

CC[C@@H](C)[C@H]1NC(=O)C(CC(C)C)NC(=O)[C@@H](CC(C)C)NC(=O)[C@H](Cc2c[nH]c3ccccc23)NC(=O)CNC(=O)[C@@H](CC(N)=O)NC1=O (stereo partly drawn) (cyclo(GW[dL][ξL][dI][dN]))
inactive: Potency [8] | Potency [1] | Potency [5] | Potency [3] | Potency [6]

C=C[C@@](C)(O)CC[C@@H]1[C@@]2(C)CCCC(C)(C)[C@@H]2CC[C@@]1(C)O
-15%: max response ([9]; measured here: cell count channel max response)
-21.7%: max response ([9]; measured here: lipid channel max response)
inactive: activity change, negative = inhibition ([9]; at 57.5 µM (top of the series)) -12.3% | Potency [8] | Potency [5] | Potency [6] | Potency [10]

C=C1C[C@H]2O[C@@H]3[C@@H]4[C@H](CC[C@@](C)(O)[C@@H]42)[C@H](C)COC3(C)[C@@H](OC(=O)CCCCCCC)CC1=O (some centres not stated)
active: Potency [8] 21.1 µM | Potency [1] 18.8 µM | Potency [7] 48.4 µM

CC1=C[C@H]2[C@H]3C(=O)C(c4ccc(O)cc4)=C[C@@]3(c3ccc(O)cc3)[C@@H]1C(=O)[C@]2(C)O
active: Potency [4] 0.0019 µM
inactive: Potency [8] | Potency [5] | Potency [3]

C/C=C(/CO)C(=O)O[C@@H]1[C@H](O)[C@@H](C(=O)OC)O[C@@H]2C[C@H]3OC(n4cnc5c(N)ncnc54)[C@H](OC)[C@H]3O[C@@]12O (some centres not stated)
inactive: Potency [8] | Potency [1] | Potency [2] | Potency [5] | Potency [3] | Potency [4] | Potency [6] | Potency [7]

CCCCCC(=O)N[C@@H](CC(C)C)C(=O)N[C@H](C=O)CCC(=O)O (Hexanoyl-Leu-Glu-aldehyde)
inactive: Potency [1] | Potency [2] | Potency [5] | Potency [6] | Potency [7]

CC(=O)N[C@H](C)c1nc(/C=C/C=C/C(=O)CC2CC(=O)CC[C@]2(C)O)cs1 (some centres not stated)
inactive: Potency [8] | Potency [1] | Potency [2] | Potency [3] | Potency [4] | Potency [6] | Potency [7]

Cc1cc(O)cc2c1C(=O)c1c(O)cc(O)cc1C2=O
inactive: Potency [1] | Potency [2] | Potency [5] | Potency [3] | Potency [6] | Potency [7]

O=C1CC(c2ccc(O)cc2)Oc2cc(O)ccc21 (configuration not stated)
inactive: Potency [8] | Potency [5] | Potency [4]

O=c1cc(-c2ccc(O)cc2)oc2cc(O)c([C@@H]3OC(CO)[C@H](O)[C@@H](O)[C@H]3O)c(O)c12 (some centres not stated)
inactive: Potency [1] | Potency [5] | Potency [3] | Potency [4] | Potency [6] | Potency [7]

C/C(=C\[C@@H](C)CC/C=C/CC/C=C/C(=O)O)[C@@H](O)[C@H](C)C(=O)CCCC1CC(=O)NC(=O)C1
inactive: Potency [8] | Potency [1] | Potency [5] | Potency [3] | Potency [4] | Potency [6]

COc1cc2c(cc1OC)[C@@H](c1ccc3c(c1)OCO3)C(C)[C@@H](C)C2=O (some centres not stated)
inactive: Potency [8] | Potency [2] | Potency [5] | Potency [6] | Potency [7]

[C-]#[N+][C@@]12C(=O)[C@@H]3[C@@H](O[C@@]4(C(=O)N(C)c5cccc1c54)C3(C)C)C(=O)[C@@]2(C)C=C
inactive: Potency [1] | Potency [5] | Potency [3] | Potency [6] | Potency [7]

CO[C@@H](C[C@@H](C)[C@@H](O)/C=C/C=C/CNC(=O)C(C)(C)[C@H](O)\C(C)=C/C=C\C=C\Cc1cnco1)[C@]1(O)[C@@H](C)C(=O)N(C)[C@@]12COC2=O
inactive: Potency [1] | Potency [2] | Potency [5] | Potency [3] | Potency [6] | Potency [7]

C=C(C)C(=O)O[C@H]1C[C@@]2(C)OC(=CC2=O)/C(C)=C\[C@H]2OC(=O)C(=C)[C@H]12
active: Potency [8] 2.11 µM | Potency [1] 9.41 µM | Potency [4] 0.265 µM | Potency [7] 3.05 µM

C[C@@]12C[C@@H](C[C@@H]3C(=O)O[C@@H](c4ccoc4)[C@H](OC(=O)c4ccccc4)[C@@H]31)OC2=O
inactive: Potency [1] | Potency [2] | Potency [5] | Potency [4] | Potency [7]

COc1ccc([C@@H]2c3cc4c(cc3C(=O)[C@H](C)C2C)OCO4)cc1OC (some centres not stated)
inactive: Potency [8] | Potency [7]
active: Potency [6] 11.7 µM
